Data on 34 molecules can be found in PubChem BioAssay (NCI).

Compounds without any hit were thinned out: in the full panel of roughly 83,000, 20% have a hit.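 Cell lines were cultured in 96-well plates, exposed to a single compound concentration, and assessed for percent growth 48 hours later.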 Values without a mark were called inactive. Calls of active or inactive are those of the source. How the source made its calls: active means growth percent below 10; inactive means the rest.

This assay concerns T-47D breast. Description: NCI-60 one-dose screen, 48 h (100 = growth as untreated, 0 = no growth, -100 = all killed). The note with it: 10 µM unless noted.
Regarding `Cc1nn(-c2ccccc2)c(Cl)c1/C=C(/NC(=O)c1ccccc1)c1nc2ccccc2[nH]1`, the growth was 86.7%.
For `Cc1ccc(-c2c(-c3ccccc3)c(=O)oc3ccc(C)cc23)cc1` the value was 84.3%.
As to `CC1(c2ccccc2)NC(=O)N(NC(=O)CSc2nc(-c3cccs3)nc3ccccc23)C1=O` (centres undefined), the growth is 95.9%.
For the molecule `C(=N\Nc1ncc(-c2cc3cc4c(cc3o2)OCO4)s1)/c1ccco1`, the growth is 35.2%.
For `O=C1/C(=C\c2cccnc2)SC(=S)N1CCc1ccc(O)cc1` the value was 37.6%; for `CC1(C)CC[C@]2(C(=O)N3CCOCC3)CC[C@]3(C)C(=CC[C@@H]4[C@@]5(C)CC[C@H](OC(=O)c6cccnc6)C(C)(C)[C@@H]5CC[C@]43C)[C@@H]2C1`, 54.7%.
Regarding `COC(=O)[C@]12CC[C@@H](C)[C@H](C)[C@@H]1C1=CC[C@@H]3[C@@]4(C)C(C=O)=C[C@@](C)(COC(=O)c5ccco5)[C@@H]4C(=O)C[C@@]3(C)[C@]1(C)CC2`, the growth is 0.38% (active).
`O=C(COc1ccc(/C=C2\Oc3ccccc3C2=O)cc1)Nc1nc2c(s1)CCCC2`: the growth is 87%.
For `Cn1cc(-c2csc(-c3ccccc3)n2)c2cccnc21` the value was -45.4% [100 µM] (active); for `CCOP(=O)(OCC)C1CP(=O)(c2ccccc2)CC(C)=C1Cl` (centres undefined), 102%.
Turning to `S=C(Cc1ccc2c(c1)CCCC2)N1CCOCC1`, the growth was 80.2%.
As to `CN1C(=O)N(C)C2C1NN=c1s/c(=C\c3ccccc3)c(=O)n12` (centres undefined), the growth was 37.9%.
On to `Cc1ccc(C(=O)CSc2nc(-c3ccc(Br)cc3)c(C#N)c(=O)[nH]2)cc1`, for which the growth was 93%.
As to `O=C1N=c2cc3c(cc2=C/C1=C/c1sc(=S)n(CCc2ccc(O)cc2)c1O)OCCO3`, the growth is 81.5%.
As to `COc1ccc(CN2C(=O)C(Cl)=C(Nc3cccc(C(F)(F)F)c3)C2=O)cc1`, the growth is 60.8%.
For `O=C1C=C[C@]2(C[C@@H](c3cccc(C(F)(F)F)c3)O[C@@H](c3cccc(C(F)(F)F)c3)O2)O1` the value was -49.6% (active); for `Clc1cc(Cl)cc(Nc2ccc3cc(OCCCN4CCOCC4)ccc3n2)c1`, 32%.
Turning to `CC(=O)OC1CCC2(C)C(=CC3C4CCC(=O)C4(C)CCC32)C1` (centres undefined), the growth was 105%.
As to `COc1cc(C2NC(=O)c3ccccc3N2)ccc1OCCCCCOc1c(OC)cc(C2=NOC(c3cc(OC)c(OC)c(OC)c3)C2)cc1OC` (centres undefined), the growth was 39.8%.
For `O=C(N/N=C/c1ccncc1)c1ccc(C(F)(F)F)nc1Nc1cccc(C(F)(F)F)c1` the value was 25.6%; for `C[C@@]1(CCC#N)[C@H]2CC[C@@H]3[C@H]4[C@H](C(=O)/C=C/c5cccnc5)CC[C@]4(C#N)CC[C@@]3(C)[C@]2(C)CC[C@H]1C(=O)/C=C/c1cccnc1`, 65.2%.
For `Cc1ccc(NCCN(C)C)c2c(=O)c3ccccc3sc12` the value was 22.3%; for `COc1ccccc1NC(=O)N/C(N)=N/c1nc2ccccc2s1`, 52.2%; for `COC(=O)CCC1=C(C)C2=NC1=CC1=NC(=CC3=NC(=Cc4[nH]c(/c(=C(/C)O)c4C)=C2)C(C(C)=O)=C3C)C(C)=C1CCC(=O)OC`, 82.9%.
For `Oc1ccc(CN2CCC(N3CCOCC3)CC2)c2cccnc12`, the growth is 16.3%.
Consider `C#Cc1cccc(NC(=O)c2ccc(NC(=O)CCl)cc2)c1`, for which the growth was 19.1% [8.25 µM].
For the molecule `Cc1c(C(=O)NC(Cc2ccccc2)C(O)C(=O)NCc2ccc(F)cc2)[nH]c2ccccc2c1=O` (centres undefined), the growth was 102%.
As to `Cc1ccc2nc(NC(=O)CSc3nc(Nc4ccc([N+](=O)[O-])cc4)c(C#N)c(-c4ccccc4)n3)sc2c1`, the growth is -58.4% (active).
Turning to `CCN1C(=O)N(CC)C2Nn3c(s/c(=C4\C(=O)N(C)c5ccccc54)c3=O)=NC21` (centres undefined), the growth was 27.5%.
For the molecule `C=CCSc1nc2ccccc2cc1/C=N/O`, the growth was 67.6%.
For `C=C(C)[C@@H]1CC[C@]2(C)[C@H](CC=C3[C@@H]4CC(C)(C)CC[C@]4(C(N)=O)CC[C@]32C)[C@@]1(C)CCC#N` the value was 10.4%; for `CCOC(=O)C/C(C)=N\NC(=O)c1ccncc1`, 92.1%.
In the case of `O=C(/C=C/c1ccc(Cl)nc1)c1ccc(Cl)cc1Cl`, the growth is 91.6%.
For `COC(=O)[C@]12CC[C@@H](C)[C@H](C)[C@@H]1C1=CC[C@@H]3[C@@]4(C)C(C=O)=C[C@@](C)(COC(=O)c5ccco5)C4=CC[C@@]3(C)[C@]1(C)CC2` the value was -8.1% (active).
